VP16 counter = VP16 counterscreen qHTS for inhibitors of ROR gamma transcriptional activity; Drosophila S2 Gal4-VP16 UAS-luciferase, luminescence, 20 h; Potency, µM (doses to about 53.6 µM), for inactives: at the top dose activity, negative = inhibition, hits mostly inhibitors; 310,000 compounds, 3.5% hits; AID 2546, 2010;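 note: Gal4-VP16 expression switched on by copper sulfate through the metallothionein promoter; nearly all actives have a fitted effect of over 50% in size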
TDP1 cell CPT = qHTS for Inhibitors of human tyrosyl-DNA phosphodiesterase 1 (TDP1): qHTS in cells in presence of CPT | Potency, µM (titrated, usually from 46.2 µM), inactives show top-dose activity change, negative = growth inhibition, most hits filed as inhibitors | chicken DT40 Tdp1-/-;hTDP1 cells + 20 nM CPT, ATP luminescence, 48 h | AID 686979, 2013 | 420,000 compounds, 12% hits; note: nearly all actives have a fitted effect of over 55% in size
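Chicken DT40 Tdp1-/- cells stably complemented with human TDP1 were seeded at 400 cells/well in medium containing 20 nM camptothecin, exposed to pin-transferred compounds, and grown at 37 °C for at least 48 hr. Viability was read as ATP luminescence.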
RORg inh = qHTS for inhibitors of ROR gamma transcriptional activity | Nuclear receptor ROR-gamma (Mus musculus), P51450 | Drosophila S2 Gal4-RORgamma UAS-luciferase reporter, 20 h | Potency, µM (series often up to 53.6 µM), inactives show top-dose activity change, negative = inhibition, actives largely listed as inhibitors | 310,000 compounds, 5.4% hits | AID 2551, 2010; note: nearly all actives have a fitted effect of over 60% in size
Target sequence (P51450 whole entry, looked up, the tested form may be a part): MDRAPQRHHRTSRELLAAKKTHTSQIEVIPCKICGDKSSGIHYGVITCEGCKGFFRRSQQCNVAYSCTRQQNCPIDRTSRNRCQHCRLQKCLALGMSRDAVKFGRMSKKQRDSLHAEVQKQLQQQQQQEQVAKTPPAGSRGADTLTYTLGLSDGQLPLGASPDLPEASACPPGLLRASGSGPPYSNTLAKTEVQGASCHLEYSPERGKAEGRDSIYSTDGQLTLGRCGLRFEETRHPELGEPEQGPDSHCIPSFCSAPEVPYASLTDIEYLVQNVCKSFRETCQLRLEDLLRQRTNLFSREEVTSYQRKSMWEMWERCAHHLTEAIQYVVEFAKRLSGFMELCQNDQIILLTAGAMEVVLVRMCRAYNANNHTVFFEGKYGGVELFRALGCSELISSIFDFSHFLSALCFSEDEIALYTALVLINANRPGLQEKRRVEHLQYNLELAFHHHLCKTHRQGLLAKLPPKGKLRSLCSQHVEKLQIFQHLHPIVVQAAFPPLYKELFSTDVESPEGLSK
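Using a luciferase readout, inhibitors were identified by reduced reporter activity in Drosophila cells coexpressing a copper-inducible Gal4–ROR gamma fusion and UAS-driven Photinus luciferase, incubated 20 hr after 700 uM copper sulfate.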
ELG1 repair inh = qHTS screen for small molecules that inhibit ELG1-dependent DNA repair in human embryonic kidney (HEK293T) cells expressing luciferase-tagged ELG1; HEK293T ELG1-luciferase reporter, luminescence, 16 h; DNA damage induced by 5-fluorouridine; Potency, µM (series often up to 46.1 µM), for inactives: at the highest dose activity change, negative = inhibition, hits mostly inhibitors; 330,000 compounds, 2.3% hits; note: nearly all actives have a fitted effect of over 55% in size
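5-Fluorouridine DNA damage + compound/DMSO, 2,000 cells/well, 16 h, 37 °C/5% CO2. ONE-Glo, 30 min RT, luminescence. Readout = decrease in reporter signal.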
12-LOX inh = Primary qHTS assay for inhibitors of human arachidonate 12S-lipoxygenase (ALOX12): Round 2; Polyunsaturated fatty acid lipoxygenase ALOX12 (Homo sapiens), P18054; 580,000 compounds, 1.1% hits; Potency, µM (highest dose often 108 µM), inactives show at the top dose activity change, negative = inhibition, most hits filed as inhibitors; purified 12hLO, xylenol orange hydroperoxide absorbance
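Purified human 12hLO at 150 nM in 25 mM Hepes, 0.01% Triton X-100, pH 7.0, preincubated 15 min at room temperature with compound. Reaction started with 40 uM arachidonic acid, 30 min at room temperature. Hydroperoxide measured by Fe-xylenol orange, 573/405 nm absorbance ratio.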
TDP1 cell noCPT = qHTS for Inhibitors of human tyrosyl-DNA phosphodiesterase 1 (TDP1): qHTS in cells in absence of CPT. DT40 Tdp1-/- hTDP1 cells, no CPT, ATP luminescence, 48 h. Potency, µM (series often up to 46.2 µM), without a hit: top-dose activity change, negative = growth inhibition, actives largely listed as inhibitors. 420,000 compounds, 15% hits. AID 686978, 2013; note: nearly all actives have a fitted effect of over 55% in size
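No-CPT arm: Tdp1-/-;hTDP1 DT40 cells (400/well) plus compounds, incubated ≥48 hr at 37 °C. Readout CellTiter-Glo luminescence.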
* = called active by the depositor; ? = inconclusive; nt = no result given. Most compounds without a hit are left out; they make up all but 15% or so of the library. Calls come from the whole dose curve; as a rule, active = well fitted curve in the direction sought with a large enough effect; inconclusive = small, poorly fitted or top-dose-only effect, or another doubt; inactive = no such curve, though single readings can be large; an effect the other way counts as inactive or inconclusive. % is set by controls: 0 for no effect and ±100 for the full control effect; potency is the fitted concentration of half-maximal effect.

SMILES	VP16 counter	TDP1 cell CPT	RORg inh	ELG1 repair inh	12-LOX inh	TDP1 cell noCPT
COc1ccc(NC(=O)Cc2csc(NC(=O)Nc3ccccc3OC)n2)cc1	nt	26µM*	nt	nt	-5%	23µM*
COc1cccc(NC(=O)C2(C)CCN2CCc2ccccc2)c1 (stereo not drawn)	nt	23µM*	nt	nt	-2%	?
CS(=O)(=O)c1ccc(C(=O)N2CCN(Cc3ccccc3)CC2)cc1	1%	-2%	9%	-6%	3%	-13%
Cc1coc2cc3oc(=O)c(CCC(=O)NC4CC4)c(C)c3cc12	-2%	16µM*	26%	16%	11%	13µM*
Cc1c(C(=O)NCc2ccccc2Cl)oc2c1C(=O)CCC2	19%	nt	21%	13%	nt	nt
Cc1cccc(-c2nnc(NC(=O)c3ccc(Cl)cc3)o2)c1	1.4µM*	12µM*	1.4µM*	-6%	-13%	10µM*
CC1=C[C@@H](CNS(=O)(=O)Cc2ccccc2)[C@H](C(C)C)C[C@H]1CC(=O)N1CCOCC1	nt	nt	nt	nt	28%	nt
CN(C)Cc1ccccc1-c1nc(N(C)C)c2ccccc2n1	?	12µM*	-23%	nt	?	?
CC(C)c1cc(C(=O)NNC(=S)NC2CCCCC2)cs1	?	-23%	?	?	?	-7%
COC(=O)C1SCC2C(=O)N(Cc3ccc(Cl)cc3)CC(=O)N21 (stereo not drawn)	0%	9%	-9%	5%	-21%	-4%
CCOC(=O)c1cccc(NS(=O)(=O)c2cc3c(cc2C)NC(=O)CO3)c1	nt	18µM*	nt	nt	-17%	18µM*
O=C(N/N=C/c1cc([N+](=O)[O-])ccc1O)C1C2CCCCC21 (stereo not drawn)	2.8µM*	nt	0.89µM*	?	nt	nt
CC(C)NC(=S)NN=C1CCCCCC1	nt	nt	nt	nt	-21%	nt
COc1cc(NC(=O)c2cccnc2SC)cc(OC)c1OC	2%	13%	-1%	?	-5%	2%
COc1cccc(/C(O)=C2/C(=O)C(=O)N(c3cc(C)on3)C2c2cccs2)c1 (stereo not drawn)	-11%	?	3%	6%	?	3.7µM*
CC1CCN(CC2CCCCCN2C(=O)Nc2ccc3c(c2)OCCO3)CC1 (stereo not drawn)	nt	nt	nt	nt	7%	nt
O=C(NCC1CCCN1S(=O)(=O)c1cccs1)C(=O)Nc1ccc(F)cc1F (stereo not drawn)	nt	?	nt	-4%	-10%	?
CCCN(Cc1ccccc1)C(=S)Nc1ccc(F)cc1	-23%	13%	16µM*	-8%	?	-11%
CN1/C(=C\C(=O)Nc2cccnc2)c2ccccc2CC1(C)C	-10%	18µM*	?	-13%	1%	10µM*
CCCN1Cc2cccc(C(=O)Nc3ccc(OC)c(OC)c3)c2C1=O	nt	14%	nt	nt	9%	-4%
CCNC(=S)N/N=C/c1c(F)cccc1F	nt	nt	nt	nt	4%	nt
CC(=O)c1ccc(OCCCC(=O)Nc2nnc(C3CC3)s2)cc1	nt	1%	nt	8%	1%	-1%
CCN(CC)S(=O)(=O)c1ccc(N2CCOCC2)c(NC(=O)c2cc3ccccc3oc2=O)c1	-4%	?	?	5.2µM*	-5%	16µM*
COC(=O)CC(=O)CSc1nc2c(cc1C#N)CCC2	18µM*	18µM*	?	?	2%	?
CCOc1ccc(NC(=S)NNC(=S)Nc2cccc(C(F)(F)F)c2)cc1	-19%	?	?	?	-16%	?
SMILES	VP16 counter	TDP1 cell CPT	RORg inh	ELG1 repair inh	12-LOX inh	TDP1 cell noCPT
CCN(C(=O)c1cc(Cl)ccc1OC)c1ccccc1C	-4%	?	14%	-14%	411%	21µM*
Cc1cnc(/C=C/c2ccc(N(C)C)cc2)cn1	nt	3.2µM*	nt	nt	nt	2.8µM*
COc1ccc(C(=O)Nc2nnc(-c3ccccc3)o2)cc1OC	1µM*	?	0.56µM*	-29%	12%	23µM*
COCCN(Cc1cc2c(C)cc(C)cc2nc1Cl)C(=O)c1ccccc1F	-6%	10µM*	2%	?	12%	8.2µM*
Cc1ccc(C)c(-c2nn(CC(=O)NCC(F)(F)F)c(=O)c3ccccc23)c1	nt	nt	nt	nt	33%	nt
CC(C)C(=O)NCC(=O)O	nt	nt	nt	nt	2%	nt
O=C(c1cccnc1)N1CCC2(CC1)CC(N(C(=O)c1ccccc1)C1CC1)CCO2 (stereo not drawn)	nt	nt	nt	nt	-3%	nt
O=C(NCc1nc2ccccc2[nH]1)C1=C[C@H](c2coc3ccccc3c2=O)C[C@H](OCCCCO)O1	nt	21µM*	nt	nt	39%	?
CNC(=O)[C@@H]1C[C@@H](n2cc(CNC(=O)Nc3cc(F)ccc3F)nn2)CN1	nt	nt	nt	nt	-3%	nt
CCOc1ccc(C2NC(=O)C(C#N)=C(S)N2c2ccc(C)cc2)cc1OC (stereo not drawn)	?	?	14µM*	0%	?	?
O=C(NCC1COc2ccccc2O1)c1cccc(S(=O)(=O)N2CCCCC2)c1 (stereo not drawn)	nt	?	nt	?	-1%	?
CC(C)NC(=O)CCn1cnc2sc3c(c2c1=O)CCCC3	nt	nt	nt	nt	-5%	nt
CCCNC(=O)N(C1CCOCC1)C1CCN(C(=O)Nc2c(F)cccc2F)CC1	nt	nt	nt	nt	31%	nt
CC(C)CN1CCC(=O)N([C@H](COc2ccccc2)Cc2ccccc2)CC1	-7%	23µM*	-15%	-23%	-4%	11µM*
CN(C)c1cccc2c(C(=O)c3ccccc3)ccc(N(C)C)c12	nt	nt	nt	nt	7%	nt
C[C@@]12CCC=C[C@H]1[C@H](c1ccc(C(F)(F)F)cc1)N(Cc1ccccc1)C2=O	0%	?	0%	?	?	16µM*
CS(=O)(=O)N(Cc1ccccc1)c1ccc(C(=O)N2CCN(c3cccc(Cl)c3)CC2)cc1	15%	11µM*	33%	?	27%	14µM*
COCc1nc2ccccc2n1Cc1c(F)cccc1Cl	-28%	18µM*	?	1%	0%	13µM*
COc1ccccc1C(=O)NC(=S)Nc1cccc2cc(O)ccc12	nt	?	nt	nt	402%	-23%

Bioassay records: PubChem BioAssay, National Center for Advancing Translational Sciences (NCATS)
